Assay [1] can be described thus: qHTS assay to identify small molecule agonists of the estrogen receptor alpha (ER-alpha) signaling pathway in the presence of an antagonist - cell viability counter screen (AID 1259386).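 Note: series mostly up to about 92 µM; cells exposed to compounds for 22 h at 37 °C before the viability read; nearly all actives have a fitted effect of over 30% in size.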 Summed up:
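Steps: 5-day stripped-FBS culture; seed and incubate 24hr; add ICI-182,780 (10.0nM final); pin 15-point compound titration; incubate 22hr at 37C; add CellTiter-Fluor at 21hr; read fluorescence.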
(In general: qHTS replaces the single test concentration by a dilution series.)

Assay [2] has as its target Progesterone receptor (Homo sapiens) (UniProt P06401). The experiment in a line: qHTS assay to identify small molecule agonists of the progesterone receptor (PR) signaling pathway (AID 1346784; calls by dose curve; note: nearly all actives have a fitted effect of over 30% in size). The essentials: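 Compounds were tested for PR agonism in HEK 293T cells bearing a beta-lactamase gene under UAS control. Treatment lasted 16 hr at 37C; signal came from fluorescence of a FRET substrate.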

The target is the same in assay [3]. Description: qHTS assay to identify small molecule antagonists of the progesterone receptor (PR) signaling pathway (AID 1346795; active = well fitted inhibition curve with a large enough effect in the signal ratio in the repeat runs, not every such curve was filed as active; the % refers to the signal ratio). The essentials: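 In HEK293T cells bearing the PR-UAS-bla reporter, compound effects on promegestone-driven (1 nM) beta-lactamase expression are assessed after 16 hr using a fluorescent FRET substrate incubated 2 hr at room temperature.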

The nature of assay [4]: qHTS assay to identify small molecule antagonists of the progesterone receptor (PR) signaling pathway - cell viability counter screen (AID 1346798). Note: series mostly up to about 92 µM; nearly all actives have a fitted effect of over 50% in size. The essentials: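 Following a 4 hr attachment, PR-UAS-bla HEK293T cells in charcoal-stripped FBS medium were exposed to compounds with R5020 for 16 hr; CellTiter-Glo was added and luminescence read after 30 min at room temperature.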

Assay [5] can be described thus: qHTS assay to identify small molecule agonists of the progesterone receptor (PR) signaling pathway - cell viability counter screen (AID 1346799; calls by dose curve; note: nearly all actives have a fitted effect of over 45% in size). Summed up:
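Here, 3,000 PR-UAS-bla HEK293T cells per well were treated with compounds for 16 hr after a 6 hr preincubation at 37C and 5% CO2; cell viability is the CellTiter-Glo luminescence signal.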

Assay [6] can be described thus: qHTS assay to identify small molecule antagonists of the TGF-beta/Smad signaling pathway - cell viability counter screen (AID 1346824). Note: nearly all actives have a fitted effect of over 50% in size. Summed up:
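Cytotoxicity counter-screen run in the same wells as the beta-lactamase Smad reporter read: CellTiter-Glo luminescence after 30 min at room temperature. HEK 293T SBE-bla cells had 5 hr compound exposure at 37 C with TGF-beta1 (0.25 ng/mL stock).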

A short description of assay [7]: qHTS assay to identify small molecule agonists of the TGF-beta/Smad signaling pathway - cell viability counter screen (AID 1346829). Note: top concentration of the series differs between compounds; nearly all actives have a fitted effect of over 45% in size. Summed up:
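Luminescence from CellTiter-Glo, read after a 30 min room-temperature incubation, gives cell viability of SBE-bla HEK 293T cells treated 5 hr with compounds at 37 C.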

The nature of assay [8]: qHTS assay to identify small molecule agonists of the TGF-beta/Smad signaling pathway (AID 1346859; active = well fitted activation curve with a large enough effect in the signal ratio in the repeat runs, not every such curve was filed as active; the % refers to the signal ratio; note: series mostly up to about 77 µM). The essentials: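 Each well held 4,000 SBE-bla HEK 293T cells incubated overnight before compound addition; 5 hr later the cleavable FRET substrate went on for 2 hr at room temperature, and fluorescence was read at two emissions.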
The target in assay [9] is Thyrotropin-releasing hormone receptor (Homo sapiens) (UniProt P34981). The experiment in a line: qHTS assay to identify small molecule antagonists of the thyrotropin-releasing hormone receptor (TRHR) signaling pathway (AID 1346877; active = well fitted inhibition curve with a large enough effect in the repeat runs, not every such curve was filed as active; note: series mostly up to about 51 µM). The essentials: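 Human TRHR in HEK293 cells; inhibition of the intracellular calcium rise triggered by 1 nM TRH was followed by fluorescence over 3 min. Compounds were run at 15 concentrations, three replicates each.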

Assay [10] shares this target. The experiment in a line: qHTS assay to identify small molecule agonists of the thyrotropin-releasing hormone receptor (TRHR) signaling pathway (AID 1346891; calls by dose curve; note: series mostly up to about 58 µM). The essentials:
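Screening of agonists relied on calcium signalling in HEK293 cells expressing human TRHR: dye loading 2 h at 37 °C preceded compound addition and a 3-min fluorescence time course.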

A short description of assay [11]: Human pregnane X receptor (PXR) small molecule agonists, qHTS cell viability counter screen (AID 1346977). Note: nearly all actives have a fitted effect of over 50% in size. Summed up:
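Tox21 qHTS format; PXR-Luc HepG2, 2,000/well, charcoal-stripped FBS 5%. Cpd exposure 24hr. Read: CellTiter-Fluor fluorescence, multiplexed with luciferase.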

A short description of assay [12]: Caspase-3/7 induction in HepG2 cells by small molecules, qHTS assay (AID 1346978). Note: nearly all actives have a fitted effect of over 15% in size. Summed up:
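Caspase-3/7 induction was measured by Caspase-Glo 3/7 luminescence (30 min, room temperature) after a 17 hr compound exposure of wild-type HepG2 cells seeded at 2,000 per well and pre-incubated 5 hr.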

Assay [13] can be described thus: Caspase-3/7 induction in HepG2 cells by small molecules, qHTS cell viability counter screen (AID 1346981). Note: series mostly up to about 92 µM; nearly all actives have a fitted effect of over 30% in size. Summed up: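 The parent HepG2 line is plated at 2,000 cells per well and rested 5 hr before compound pinning from DMSO stocks. Following a 16-hr treatment at 37 C, a fluorogenic live-cell substrate (CellTiter-Fluor) reports viability after 1 hr.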
Assay [14] addresses Nuclear receptor subfamily 1 group I member 2 (Homo sapiens) (UniProt O75469). The experiment in a line: Human pregnane X receptor (PXR) small molecule agonists, qHTS assay (AID 1346982). Note: nearly all actives have a fitted effect of over 35% in size. Note: potency is the fitted concentration of half-maximal effect. Summed up: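 After plating in 5% charcoal-stripped FBS and a 5 hr rest, PXR-Luc HepG2 cells received compounds in DMSO. Following 24 hr at 37 C, ONE-Glo was added and light output read.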
Assay [15] can be described thus: Caspase-3/7 induction in CHO-K1 cells by small molecules, qHTS cell viability counter screen (AID 1346979). Note: nearly all actives have a fitted effect of over 35% in size. The essentials:
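CellTiter-Fluor viability check, qHTS format: wild-type CHO-K1, 16hr compound treatment, 1hr reagent incubation, fluorescence read.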

Assay [16] can be described thus: Caspase-3/7 induction in CHO-K1 cells by small molecules, qHTS assay (AID 1346980). Note: nearly all actives have a fitted effect of over 15% in size. Summed up:
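Luminescent Caspase-Glo 3/7 read (30min, room temperature) quantified apoptosis induction. Cells were wild-type CHO-K1, treated with compound for 17hr at 37 C and 5% CO2.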

Assay [17] has as its target Cytochrome P450 2D6 (Homo sapiens) (UniProt P10635). The experiment in a line: Cytochrome P450 Family 2 Subfamily D Member 6 (CYP2D6) small molecule antagonists: luciferase reporter qHTS assay (AID 1671196). Note: series mostly up to about 120 µM; nearly all actives have a fitted effect of over 50% in size. The essentials: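 Quantitative HTS of Tox21 chemicals against CYP2D6 using a luminescent proluciferin substrate. After NADPH addition, 1 h room-temperature reaction; luminescence recorded 20 min post detection reagent.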

The target of assay [18] is Nuclear receptor subfamily 1 group I member 2 (Rattus norvegicus) (UniProt Q9R1A7). The experiment in a line: Rat pregnane X receptor (rPXR) activation by small molecules, qHTS assay (AID 1346983). Note: nearly all actives have a fitted effect of over 20% in size. The following applies: rPXR luciferase reporter cells, One-Glo luminescence, 24 h; hits give high values. The essentials:
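Luminescent readout (One-Glo luciferase, 30 min room temperature) followed 24 hr compound treatment at 37 C of rPXR cells plated 2,000 per well and preincubated 5hr; qHTS format with compounds delivered in DMSO.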

Assay [19] addresses Nuclear receptor subfamily 1 group I member 2 (Homo sapiens) (UniProt O75469). The experiment in a line: CYP3A4 induction through human pregnane X receptor (PXR) by small molecules, qHTS assay (AID 1346984). Note: nearly all actives have a fitted effect of over 40% in size. Summed up:
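Human PXR activation is tracked via CYP3A4 promoter-luciferase in DPX-2 (HepG2) cells. Compounds treat cells for 24hr at 37C, and luminescence is read after One-Glo.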

Molecules are shown by their SMILES. Unmarked numbers belong to inactive results. Inconclusive results are not listed. Activity calls are given as the source filed them. Unless noted, calls come from the whole dose curve; as a rule, active = well fitted curve in the direction sought with a large enough effect in the repeat runs; inconclusive = weak or mixed curves; inactive = no such curve, though single readings can be large; an effect the other way counts as inactive or inconclusive.
% is set by controls: 0 for no effect and ±100 for the full control effect.

Sequence of Progesterone receptor (Homo sapiens) (P06401 whole entry, looked up): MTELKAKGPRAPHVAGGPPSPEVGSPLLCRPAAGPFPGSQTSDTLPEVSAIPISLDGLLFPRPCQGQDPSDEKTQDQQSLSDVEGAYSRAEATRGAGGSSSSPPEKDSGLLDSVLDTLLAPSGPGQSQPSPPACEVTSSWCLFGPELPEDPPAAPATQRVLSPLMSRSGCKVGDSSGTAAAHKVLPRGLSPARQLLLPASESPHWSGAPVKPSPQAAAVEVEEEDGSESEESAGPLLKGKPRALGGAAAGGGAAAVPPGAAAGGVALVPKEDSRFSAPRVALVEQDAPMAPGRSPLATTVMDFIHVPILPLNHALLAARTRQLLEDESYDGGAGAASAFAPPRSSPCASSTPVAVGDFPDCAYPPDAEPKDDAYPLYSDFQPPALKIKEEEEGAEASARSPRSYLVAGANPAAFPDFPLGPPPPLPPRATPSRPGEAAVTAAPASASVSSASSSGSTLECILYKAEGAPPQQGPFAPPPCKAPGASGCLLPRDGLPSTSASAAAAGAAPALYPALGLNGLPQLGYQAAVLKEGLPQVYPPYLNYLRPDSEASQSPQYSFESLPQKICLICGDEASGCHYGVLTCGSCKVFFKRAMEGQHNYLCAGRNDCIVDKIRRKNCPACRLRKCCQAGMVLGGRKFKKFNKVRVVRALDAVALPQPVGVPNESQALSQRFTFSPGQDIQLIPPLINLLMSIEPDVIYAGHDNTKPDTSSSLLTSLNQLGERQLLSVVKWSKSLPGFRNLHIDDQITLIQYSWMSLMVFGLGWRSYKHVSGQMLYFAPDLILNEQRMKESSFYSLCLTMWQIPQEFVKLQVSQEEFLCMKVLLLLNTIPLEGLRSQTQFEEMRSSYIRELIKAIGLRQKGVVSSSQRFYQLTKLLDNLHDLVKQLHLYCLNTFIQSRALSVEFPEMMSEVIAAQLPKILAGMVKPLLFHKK
Sequence of Thyrotropin-releasing hormone receptor (Homo sapiens) (P34981 whole entry, looked up): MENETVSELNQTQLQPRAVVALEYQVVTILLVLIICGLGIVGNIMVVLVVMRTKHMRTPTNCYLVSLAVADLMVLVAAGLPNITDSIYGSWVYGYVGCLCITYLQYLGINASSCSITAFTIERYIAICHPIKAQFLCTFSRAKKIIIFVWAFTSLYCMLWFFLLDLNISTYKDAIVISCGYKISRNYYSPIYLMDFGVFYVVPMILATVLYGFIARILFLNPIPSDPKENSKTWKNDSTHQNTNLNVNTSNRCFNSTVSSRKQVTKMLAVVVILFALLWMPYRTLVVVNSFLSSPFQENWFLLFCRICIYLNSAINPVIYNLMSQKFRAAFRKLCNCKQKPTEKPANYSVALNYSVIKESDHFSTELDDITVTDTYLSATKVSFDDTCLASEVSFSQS
Sequence of Nuclear receptor subfamily 1 group I member 2 (Homo sapiens) (O75469 whole entry, looked up): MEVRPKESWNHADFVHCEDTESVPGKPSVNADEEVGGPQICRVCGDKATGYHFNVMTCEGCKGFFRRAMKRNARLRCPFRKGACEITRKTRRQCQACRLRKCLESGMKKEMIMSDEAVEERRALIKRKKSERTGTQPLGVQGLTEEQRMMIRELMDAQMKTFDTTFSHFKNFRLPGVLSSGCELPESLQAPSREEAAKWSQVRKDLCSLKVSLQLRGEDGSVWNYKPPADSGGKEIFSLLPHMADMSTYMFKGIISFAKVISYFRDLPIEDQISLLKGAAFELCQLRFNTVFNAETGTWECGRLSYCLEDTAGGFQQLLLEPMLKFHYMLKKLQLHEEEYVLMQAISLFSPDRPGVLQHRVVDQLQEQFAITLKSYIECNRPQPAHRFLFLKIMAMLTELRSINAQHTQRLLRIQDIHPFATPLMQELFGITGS
Sequence of Cytochrome P450 2D6 (Homo sapiens) (P10635 whole entry, looked up): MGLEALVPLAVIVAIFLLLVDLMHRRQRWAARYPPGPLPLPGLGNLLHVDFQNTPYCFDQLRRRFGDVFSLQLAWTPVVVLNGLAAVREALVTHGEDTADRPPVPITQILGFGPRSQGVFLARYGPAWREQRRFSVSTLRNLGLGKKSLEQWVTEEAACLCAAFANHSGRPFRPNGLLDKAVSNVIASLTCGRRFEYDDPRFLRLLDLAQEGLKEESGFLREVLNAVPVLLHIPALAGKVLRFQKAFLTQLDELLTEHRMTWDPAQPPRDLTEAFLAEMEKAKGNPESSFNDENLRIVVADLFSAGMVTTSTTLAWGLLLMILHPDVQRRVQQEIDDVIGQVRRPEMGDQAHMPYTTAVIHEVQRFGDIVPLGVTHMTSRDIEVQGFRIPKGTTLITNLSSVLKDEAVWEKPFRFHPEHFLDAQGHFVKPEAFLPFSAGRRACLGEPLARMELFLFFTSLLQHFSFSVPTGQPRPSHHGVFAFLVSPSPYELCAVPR
Sequence of Nuclear receptor subfamily 1 group I member 2 (Rattus norvegicus) (Q9R1A7 whole entry, looked up): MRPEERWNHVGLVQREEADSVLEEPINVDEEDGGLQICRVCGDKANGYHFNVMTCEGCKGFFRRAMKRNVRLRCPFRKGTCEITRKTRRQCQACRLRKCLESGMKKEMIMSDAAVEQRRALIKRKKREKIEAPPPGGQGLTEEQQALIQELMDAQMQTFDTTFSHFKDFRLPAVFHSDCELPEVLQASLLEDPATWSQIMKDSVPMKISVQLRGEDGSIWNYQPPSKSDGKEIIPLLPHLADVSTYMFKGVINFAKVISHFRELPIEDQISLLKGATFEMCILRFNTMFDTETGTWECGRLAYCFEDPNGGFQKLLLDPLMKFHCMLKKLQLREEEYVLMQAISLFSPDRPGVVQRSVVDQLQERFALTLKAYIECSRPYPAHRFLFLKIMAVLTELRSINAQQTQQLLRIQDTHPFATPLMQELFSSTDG

Take `Sc1nc2ccccc2s1`: the Potency result in assay [1], in assay [2], in [3], in assay [4], in assay [5] and in assay [6] was “inactive” throughout. Further, the Potency entry in [7], in assay [8], in assay [9], in [11], in assay [12] and in assay [13] was “inactive” each time. Also, the compound was called inactive in assay [10]. In addition, the Potency in assay [14] is 54.5 µM (active).

With `C=C(C)c1cccc(C(=C)C)c1`, the Potency result in assay [1], in [2], in [3], in assay [4], in assay [5] and in assay [7] was “inactive” in each case. The Potency result in assay [8], in assay [9], in assay [11], in assay [12], in assay [15] and in [16] was “inactive” throughout. The Potency result in assay [13], in [14] and in [17] was “inactive” each time. In [10], the compound was called inactive.

With `OC[C@@H](O)[C@@H](O)CO`, the Potency entry in [1], in assay [2], in assay [3], in assay [4], in assay [5] and in [7] was “inactive” in each case. For the same compound, the Potency entry in assay [8], in assay [9], in assay [11], in [12], in assay [15] and in [16] was “inactive” each time. The Potency entry in [14] and in assay [17] was “inactive” each time. Further, in [10], the result was inactive.

As for `c1ccsc1`, the Potency result in assay [1], in assay [2], in assay [3], in assay [4], in [5] and in [6] was “inactive” throughout. In addition, the Potency result in assay [7], in assay [8], in assay [9], in assay [11], in [15] and in assay [16] was “inactive” in each case. The Potency result in [13], in assay [14] and in assay [17] was “inactive” each time. In [10], the compound was called inactive.

For the compound `CC(C)Cn1cnc2c(N)nc3ccccc3c21`, the activity change, negative = cytotoxicity in [1] is -6.27% [at 19 µM]; in assay [4], 10.2% [at 18.9 µM]; in [5], 13.4% [at 19 µM]; in assay [7], 6.14% [at 15.8 µM]; in assay [11], -9.27% [at 19 µM]; in assay [15] it was -8.58% [at 19 µM]. The activity change, negative = cytotoxicity in assay [13] is -2.64% [at 19 µM]. The results for the activation in assay [2], in [8] and in assay [14] were 1.05% [at 19 µM], -1.86% [at 15.8 µM] and 5.89% [at 19 µM], respectively. Further, in [3], the activity change, negative = inhibition is 5.77% [at 18.9 µM]. For the same compound, the viability change, negative = cytotoxic in [6] is 1.27% [at 15.8 µM]. The caspase-3/7 activation in [16] is 0.247% [at 19 µM]. Moreover, the max activation in assay [18] was 2.02%. In assay [19], the Potency entry is “inactive”.

As to `CCC(C)[O-].CCC(C)[O-].CCOC(=O)/C=C(/C)[O-].[Al+3]`, the Potency result in assay [1], in [2], in assay [3], in assay [4], in assay [5] and in assay [7] was “inactive” throughout. For the same compound, the Potency entry in assay [8], in assay [11], in assay [12], in assay [15] and in assay [16] was “inactive” each time.

In the case of `Cc1cccc(C)c1NC(=O)c1ccc(N)cc1`, the Potency result in assay [1], in assay [2], in assay [3], in assay [4], in assay [5] and in [6] was “inactive” in each case. The Potency result in assay [7], in assay [8], in assay [11], in assay [15], in assay [16] and in assay [13] was “inactive” each time. Also, the Potency entry in assay [14] and in [17] was “inactive” in each case.

With `COC(=O)c1ccccc1C`, the Potency entry in assay [1], in assay [2], in [3], in [4], in assay [5] and in assay [6] was “inactive” in each case. For the same compound, the Potency entry in [7], in [8], in [11], in [12], in [15] and in [16] was “inactive” in each case. In addition, the Potency entry in assay [13], in assay [14] and in assay [17] was “inactive” each time.

Source of the values: PubChem BioAssay (Tox21).
